Most compounds without a hit are left out; they make up all but 4% or so of the library.
KKLEB tox = CF airway cell cytotoxicity counter-screen; KKLEB CF airway cells viability, ATPlite luminescence, overnight; active compounds read low; cells stimulated with P. aeruginosa culture filtrate; activity change (cytotoxicity), % at 5 µM; 360,000 tested, 0.36% active; AID 602141;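 active = corrected activity change at or below -50% at 5 µM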
CF NFkB block = inhibitors of cystic fibrosis induced NF-kB. KKLEB NF-kB-GFP reporter, PAF-induced, GFP fluorescence overnight. inhibition, % at 5 µM. 360,000 tested, 0.86% active. AID 588850;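 active = at least 50% inhibition at 5 µM, scaled per plate between neutral and stimulator controls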;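 also: PAF is a Pseudomonas aeruginosa culture filtrate used as stimulus; plate controls were PAF-stimulated DMSO wells for no effect and unstimulated DMSO wells for full effect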
TROY signal inh = blocks TROY-dependent signaling in reporter cells; Q293 LMP1-TROYcd NF-kB luciferase reporter, 4 h; inhibition, % at 10 µM; 360,000 tested, 0.98% active;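 active = compounds whose plate-normalised and pattern-corrected inhibition of the luciferase reporter signal at the single screening dose is 50% or more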
TWEAK-Fn14 inh = inhibitors of TWEAK-Fn14 interaction signaling. TWEAK-stimulated Fn14 reporter cells, luciferase luminescence, 8 h. inhibition, % at 10 µM. 360,000 tested, 2% active. AID 1159606; in the data active = inhibition above about 50%
HIF-2a inh = inhibitors of HIF-2a; inhibition, % at 18.8 µM; AID 624352; 360,000 tested, 0.72% active; 786-0 RCC cells HIF-2a reporter, luciferase luminescence, overnight;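 active = inhibition of the luminescence signal of 40% or more relative to plate controls, in a single-dose primary screen at 18.75 µM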
Peg3 prom inh = reduces Peg3 promoter-driven luciferase expression in HeLa | HeLa PEG-Prom luciferase reporter, luminescence, overnight | inhibition, % at 20 µM | 360,000 tested, 1.7% active;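 active = inhibition of at least 50% at 20 µM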
An asterisk follows results filed as active; . = no result given.

SMILES	KKLEB tox	CF NFkB block	TROY signal inh	TWEAK-Fn14 inh	HIF-2a inh	Peg3 prom inh
CCc1ccc(NC(=O)c2cnc(N3CCN(c4ccccn4)CC3)c3ccccc23)cc1	-14.5	22.7	60.2*	101.5*	-34.0	64.8*
Cc1ccc(-n2c(C)cc(C(=O)COC(=O)c3c(C)noc3C)c2C)cc1	-3.4	4.8	5.8	14.6	-214.2	-212.3
Nc1ccccc1Nc1cccc(C(F)(F)F)c1	-4.6	22.0	18.6	50.3*	21.3	20.8
Cc1ccc(CSCc2nc3ccccc3[nH]2)cc1	17.2	10.3	-11.8	1.9	-132.9	-44.5
CCOC(=O)c1csc(Nc2nc3ccc(F)cc3s2)n1	4.9	-30.5	-22.9	105.4*	-105.3	-117.4
Cc1cccc(NC(=O)CCc2nnc3ccc(N4CCC(C)CC4)nn23)n1	0.5	-22.5	-3.3	-24.9	7.2	18.7
CCCC1O[C@@H]2CC3C4CCC5=CC(=O)C=C[C@]5(C)C4C(OC(C)=O)C[C@]3(C)[C@]2(C(=O)COC(C)=O)O1 (some centres not stated)	12.4	24.2	-0.7	-9.6	18.0	24.6
COc1ccc(NS(=O)(=O)c2nnc(NC(=O)c3ccccc3F)s2)cc1	8.4	-13.4	8.8	-6.3	-11.8	-9.3
Cc1ccc2oc(-c3cccc(NC(=S)NC(=O)c4cccs4)c3)nc2c1	-13.9	5.4	-18.7	-9.9	-212.7	-229.2
O=C(C[C@@H]1C[C@@H]2c3cc(NS(=O)(=O)c4ccc(F)cc4)ccc3O[C@@H]2[C@@H](CO)O1)NC1CCCCC1	-6.8	6.2	-15.0	2.7	-3.3	0.1
COC(=O)C(Cc1ccccc1)NC(=O)C(CC(C)C)NC(=O)OC(C)(C)C (configuration not stated)	-4.1	-3.6	-9.7	-1.1	7.8	10.8
COc1ccc(C)cc1Nc1n[n+](-c2ccccc2)c(-c2cc(OC)c(OC)cc2Br)s1	6.0	8.9	10.1	-1.0	9.0	-3.8
C[n+]1c(/C=C/c2ccc3c(c2)OCO3)ccc2ccccc21	-2.6	6.4	80.7*	82.4*	-58.4	-41.7
Cc1ccc(-c2cc(NC(=O)CCl)n(-c3ccccc3)n2)cc1	-13.6	-48.5	-56.3	-17.3	-179.8	37.2
O=C1N[C@@H](Cc2c[nH]c3ccccc23)COC(=O)[C@@H](Cc2ccc(F)cc2)CC/C=C/C[C@@H]1CC(=O)N(CCO)Cc1ccccc1	22.3	7.0	29.8	54.8*	-22.9	18.6
NC(c1ccccc1)c1csc(NC(=O)Nc2ccccc2Oc2ccccc2)n1 (configuration not stated)	-25.2	22.6	-1.4	-1.3	-16.4	82.4*
O=C(N/N=C/c1ccncc1)c1ccccn1	8.4	15.0	-15.4	-12.9	-89.7	-85.0
O=C(Oc1ccc(NC2=C(Cl)C(=O)c3ccccc3C2=O)cc1)c1ccc([N+](=O)[O-])cc1	-15.0	20.4	23.6	20.7	12.9	99.1*
COc1ccc(-n2c(O)c(C=Nc3ccccc3)c3ccccc3c2=O)cc1	-51.7*	46.8	2.3	1.2	0.1	47.0
CC(C)C[C@H]1CNC(=S)N1C[C@H]1CCCN1C[C@H](Cc1ccc(O)cc1)N1C[C@H](Cc2ccccc2)N(CC2CCCCC2)C1=S	-3.6	-5.4	7.0	11.6	-13.0	16.0
COc1ccc(NC(=O)CSc2ccc3ccccc3c2)cc1S(=O)(=O)N1CCCCC1	-4.6	-5.2	19.1	58.5*	-5.4	-13.2
CCN(CC)c1nc(-c2ccccc2)nc2ccccc12	-11.2	-4.5	-3.3	1.0	7.6	6.9
Cc1cccc(NC(=O)c2cnc3ccccn3c2=O)c1	-6.1	-38.8	-18.4	80.5*	-49.6	-10.2
Cc1ccc(C)c(S(=O)(=O)Nc2cc(SCC(=O)O)c(O)c3ccccc23)c1	-53.5*	81.2*	59.2*	94.4*	65.5*	97.1*
COc1ccc(CCn2c(SCC(=O)Nc3cc(C)on3)nc3ccccc3c2=O)cc1OC	-78.8*	64.1*	2.9	8.9	4.5	23.2
SMILES	KKLEB tox	CF NFkB block	TROY signal inh	TWEAK-Fn14 inh	HIF-2a inh	Peg3 prom inh
Cc1ccc(S(=O)(=O)CCOC(=O)CNC(=O)OCc2ccccc2)cc1	-0.3	-2.5	-10.2	-6.9	-6.4	-11.2
C[C@]12C=CC(=O)C=C1CC[C@@H]1C2[C@@H](O)C[C@@]2(C)C1CC[C@]2(O)C(=O)COC(=O)CCC(=O)O (some centres not stated)	2.4	74.4*	18.1	-16.1	24.8	-6.0
Nc1c(N(CCC2=CCCCC2)C(=O)COc2ccc([N+](=O)[O-])cc2)c(=O)[nH]c(=O)n1Cc1ccccc1	-27.3	5.9	6.9	8.0	0.5	83.7*
COc1cccc(C(NC(C)=O)c2ccc3cccnc3c2O)c1 (configuration not stated)	19.3	-10.1	10.3	15.2	15.5	46.8
CN(C)CC/C=C1\c2ccccc2COc2ccccc21	-55.6*	-10.8	6.1	6.7	-9.7	-29.4
CCCC1OC2CC3C4CCC5=CC(=O)C=CC5(C)C4C(O)CC3(C)C2(C(=O)O)O1 (configuration not stated)	31.7	73.6*	18.0	13.2	28.6	0.9
Cc1ccc(NC(=O)c2cnn(-c3ccccc3)c2C)c(C)c1	4.3	-6.3	-17.1	-30.1	-283.5	-282.6
Cc1csc2c(N3CCN(C(=O)NC(C)(C)C)CC3)ncnc12	8.3	-14.2	-1.2	-1.8	13.1	6.7
NC(CCc1ccccc1)c1csc(NC(=O)Nc2cccc(Cl)c2)n1 (configuration not stated)	-18.5	28.2	2.6	7.1	14.3	89.0*
COc1ccc(-c2cc(C(F)(F)F)nc(SCC(=O)Nc3sc4c(c3C#N)CCC4)n2)cc1	-60.8*	43.8	14.4	-16.8	3.2	10.8
CCOC(=O)C(C(=O)OCC)C(Nc1cccc(Br)c1)c1ccccc1 (configuration not stated)	-4.3	28.4	18.1	70.8*	38.0	20.4
Fc1ccc(F)c(C2=NNC(=Nc3ccccc3F)SC2)c1	3.2	-17.1	-35.6	14.9	-292.7	-354.6
CC(=O)Nc1ccc(NC(=O)c2cccc3c2-c2ccccc2C3=O)cc1	-8.7	-22.3	0.4	1.4	17.5	7.3
Cc1ccc(OC(F)F)c(NC(=O)Nc2cccc(C(F)(F)F)c2)c1	-20.0	17.4	40.3	75.3*	-66.6	29.8
CSc1ccc(CN2CCC(C)(Oc3cccc(C#N)c3)C2)cc1 (configuration not stated)	2.3	-22.7	6.8	-13.0	-20.9	7.2
Oc1ccc(C[C@H]2CNC(=S)N2C[C@H]2CCCN2C[C@H](Cc2ccccc2)N2C[C@H](Cc3ccc(O)cc3)N(CC3CCCCCC3)C2=S)cc1	-21.2	44.8	-23.8	18.6	-17.1	75.7*
COc1ccc(-c2csc(-c3cccs3)n2)c(OC)c1	-6.2	-14.4	-45.4	-4.5	-203.0	-243.2
CCCC(=O)Nc1nc2c(s1)COc1ccccc1-2	0.9	-28.5	-19.4	-4.5	-74.7	-47.0
Cc1ccc(S(=O)(=O)N(CC(=O)c2ccc(Cl)cc2)C(=O)N2CCN(C)CC2)cc1	9.5	-15.0	-7.9	1.6	-5.6	-9.9
Cc1ccc(N2C(=O)C3CCCN3C2=S)cc1C (configuration not stated)	2.0	1.1	-45.0	18.6	-8.9	-17.6
COC(=O)[C@]12CCCCC=C1N(Cc1ccc3c(c1)OCO3)C(=O)[C@H](CC(=O)NCCC(C)C)C2	.	.	.	.	16.6	.
CCOC(=O)/C=C/C(=O)Nc1cccc([N+](=O)[O-])c1	-45.0	87.5*	2.9	-19.5	4.1	87.6*
O=C1N[C@@H](Cc2c[nH]c3ccccc23)COC(=O)[C@H](Cc2ccc(F)cc2)C/C=C\C[C@H]1CC(=O)N(CCO)Cc1ccccc1	6.7	-15.4	24.1	38.0	14.2	24.2
CC1=CN2C(=N)/C(=C/c3ccc([N+](=O)[O-])o3)C(=O)N=C2S1	-48.7	51.3*	-18.7	45.4	66.7*	107.2*
